According to the antibiotic and cytotoxicity screens of Wong et al. (2023):
Screen size: about 39,000 compounds; about 3,300 (8.5%) were called active. Shown is part of a subset that was picked to be rich in actives.

System: HepG2
Test: cytotoxicity call (relative viability < 0.9)
Details: 10 µM

SMILES | cytotoxicity call
COc1ccc(C(=O)Nc2ccc(CN3C(=O)[C@@]4(O[C@@H](CC(=O)N5Cc6ccccc6C[C@H]5CO)[C@H]([Si](C)(C)c5ccc(OC)cc5)[C@H]4C)c4ccccc43)cc2)cc1 | inactive
C[C@H]1CN([C@@H](C)CO)C(=O)c2cc(NC(=O)Nc3ccc(F)cc3)ccc2O[C@H]1CN(C)CC1CCCCC1 | inactive
CC(C)NC(=O)N(C)C[C@@H]1Oc2c(NS(=O)(=O)c3cn(C)cn3)cccc2C(=O)N([C@@H](C)CO)C[C@H]1C | inactive
CCOC(=O)[C@H]1C/C=C/C[C@H](C(=O)OCC)C(=O)O[C@H]2[C@@H](OC)O[C@H](CO)[C@@H](OC(=O)Nc3ccccc3)[C@@H]2OC1=O | inactive
CCN[C@H]1CCS(=O)(=O)C1 | inactive
C[C@@H]1CN([C@@H](C)CO)C(=O)c2cc(NC(=O)Nc3ccc(C(F)(F)F)cc3)ccc2O[C@H]1CN(C)S(=O)(=O)c1ccc(F)cc1 | inactive
Cc1noc(C)c1NC(=O)N(C)C[C@H]1Oc2ccc(NS(=O)(=O)c3ccccc3)cc2C(=O)N([C@H](C)CO)C[C@@H]1C | inactive
C[C@@H]1CN([C@H](C)CO)C(=O)c2cc(-c3cccnc3)cnc2O[C@@H]1CN(C)Cc1ccc(-c2ccccc2)cc1 | inactive
CC1=C(CCC(=O)O)c2cc3[nH]c(cc4nc(cc5[nH]c(cc1n2)c(C)c5C(C)O)C(C)=C4C(C)O)c(C)c3CCC(=O)O (stereo not given) | active
C[C@@H]1CN([C@H](C)CO)C(=O)c2cc(NS(=O)(=O)c3cccs3)ccc2O[C@@H](C)CCCCO[C@H]1CN(C)C(=O)NC1CCCCC1 | inactive
O=C(C[C@H]1CC[C@@H]2[C@H](COC[C@@H](O)CN2Cc2cc(F)ccc2F)O1)N[C@@H]1CCN(Cc2ccccc2)C1 | active
C[C@H]1CN([C@@H](C)CO)C(=O)Cc2cc(NC(=O)Nc3ccc(C(F)(F)F)cc3)ccc2O[C@H]1CN(C)Cc1ccc(-c2ccccc2)cc1 | active
C[C@@H]1CN([C@@H](C)CO)C(=O)c2cc(NS(C)(=O)=O)ccc2O[C@H]1CN(C)Cc1ccc(C(F)(F)F)cc1 | inactive
C[C@@H]1CCCCO[C@@H](CN(C)Cc2ccc(C(=O)Nc3ccccc3N)cc2)[C@@H](C)CN([C@H](C)CO)C(=O)c2cc(NC(=O)c3ccncc3)ccc2O1 | inactive
COc1ccc(NC(=O)Nc2ccc3c(c2)C(=O)N([C@H](C)CO)C[C@H](C)[C@H](CN(C)Cc2ccccc2)OCCCC[C@H](C)O3)cc1 | active
CCCCC(O)c1ccccc1 (stereo not given) | inactive
C[C@@H]1CCCCO[C@@H](CN(C)Cc2ccc(Cl)c(Cl)c2)[C@@H](C)CN([C@H](C)CO)C(=O)c2cc(NS(=O)(=O)c3ccc(F)cc3)ccc2O1 | active
CCCNC(=O)N(C)C[C@H]1Oc2cc(C#Cc3cccc(F)c3)ccc2S(=O)(=O)N([C@H](C)CO)C[C@H]1C | inactive
Cc1noc(C)c1S(=O)(=O)Nc1ccc2c(c1)CC(=O)N([C@H](C)CO)C[C@@H](C)[C@H](CN(C)C(=O)Nc1ccccc1)O2 | inactive
C=C(C)CNc1nc(-c2ccccc2)c(-c2ccccc2)s1 | inactive
COc1ccc(CN(C)C[C@H]2Oc3ccc(NC(=O)Nc4ccc(C(F)(F)F)cc4)cc3CC(=O)N([C@@H](C)CO)C[C@H]2C)cc1 | active
O=C(N/N=C/c1ccc(CO)o1)c1ccccn1 | inactive

SMILES | cytotoxicity call
COc1ccc(S(=O)(=O)Nc2ccc3c(c2)C(=O)N([C@H](C)CO)C[C@H](C)[C@@H](CN(C)C(=O)Nc2cccc4ccccc24)OCCCC[C@H](C)O3)cc1 | active
CC(C)NC(=O)Nc1ccc2c(c1)C(=O)N([C@H](C)CO)C[C@@H](C)[C@@H](CN(C)C(=O)C1CCCCC1)OCCCC[C@H](C)O2 | inactive
CCN(CC)CCNC(=O)c1cc(Br)c(N)cc1OC | inactive
CO[C@@]1(C2=NCCN2)COc2ccccc2O1 | inactive
C[C@@H]1CN([C@H](C)CO)C(=O)Cc2cc(NC(=O)C3CCCCC3)ccc2O[C@@H]1CN(C)Cc1ccc(C(F)(F)F)cc1 | active
C[C@H]1CN([C@@H](C)CO)C(=O)Cc2cc(NC(=O)CCCN(C)C)ccc2O[C@H]1CN(C)Cc1ccc(Oc2ccccc2)cc1 | inactive
CN1CCN(C(=O)C[C@@H]2C=C[C@@H](NC(=O)Nc3ccccc3F)[C@H](CO)O2)CC1 | inactive
C[C@@H]1CN([C@H](C)CO)C(=O)c2cc(NC(=O)CCC(F)(F)F)ccc2O[C@H]1CN(C)Cc1ccc(C(=O)Nc2ccccc2N)cc1 | inactive
O=C(C=Cc1ccc(O)cc1)c1ccc(O)cc1O | inactive
C[C@@H]1CN([C@@H](C)CO)C(=O)c2cc(NS(=O)(=O)c3ccc(Cl)cc3)ccc2O[C@@H](C)CCCCO[C@@H]1CN(C)C(=O)NC1CCCCC1 | inactive
COc1ccc(S(=O)(=O)Nc2ccc3c(c2)C(=O)N([C@H](C)CO)C[C@@H](C)[C@H](CN(C)Cc2ccc(C(F)(F)F)cc2)OCCCC[C@H](C)O3)cc1 | inactive
COc1ccc(CN(C)C[C@@H]2Oc3ccc(NS(C)(=O)=O)cc3CC(=O)N([C@H](C)CO)C[C@@H]2C)cc1 | inactive
C[C@@H]1CN([C@H](C)CO)C(=O)Cc2cc(NC(=O)NC3CCCCC3)ccc2O[C@H]1CN(C)Cc1ccc(C(F)(F)F)cc1 | inactive
C[C@@H]1CN([C@H](C)CO)C(=O)Cc2cc(NS(=O)(=O)c3ccc(F)cc3)ccc2O[C@H]1CN(C)Cc1ccncc1 | inactive
COc1ccc(-c2cnc3c(c2)C(=O)N([C@H](C)CO)C[C@H](C)[C@@H](CN(C)C(=O)Cc2ccncc2)O3)cc1 | inactive
C[C@@H]1CN([C@H](C)CO)C(=O)c2cc(NC(=O)CCCCCC(=O)Nc3ccccc3N)ccc2O[C@@H]1CN(C)S(C)(=O)=O | inactive
O=C(C[C@@H]1C[C@H]2c3cc(NS(=O)(=O)c4ccc(F)cc4)ccc3O[C@H]2[C@H](CO)O1)NC1CCCCC1 | inactive
OC[C@H]1O[C@H]([S][Au])[C@H](O)[C@@H](O)[C@@H]1O | active
Cc1noc(C)c1S(=O)(=O)N(C)C[C@@H]1OCCCC[C@H](C)Oc2ccc(NC(=O)Nc3ccccc3)cc2C(=O)N([C@H](C)CO)C[C@H]1C | active
COc1ccc(NC(=O)N(C)C[C@H]2OCCCC[C@H](C)Oc3ccc(NS(=O)(=O)c4ccc(OC)cc4)cc3C(=O)N([C@H](C)CO)C[C@@H]2C)cc1 | inactive
COc1ccc(CCN(C)CCCOc2ccc(S(=O)(=O)c3c(C(C)C)cn4ccccc34)cc2)cc1OC | active
COc1ccc(NC(=O)Nc2ccc3c(c2)C(=O)N([C@H](C)CO)C[C@H](C)[C@H](CN(C)Cc2ccc(-c4ccccc4)cc2)O3)cc1 | active

SMILES | cytotoxicity call
C[C@H](CO)N1C[C@H](C)[C@H](CN(C)CC2CCCCC2)OCCCC[C@H](C)Oc2ccc(NS(=O)(=O)c3ccccc3)cc2C1=O | inactive
C[C@@H]1CN([C@H](C)CO)C(=O)CCCn2cc(nn2)CO[C@@H]1CN(C)C(=O)Nc1ccc(N2CCCCC2)cc1 | inactive
O=C(CN1C(=O)COCC1=O)N1CCOCC1 | inactive
O=C(CCCCCNC(=O)OCc1ccc(CO[C@H]2C[C@@H](c3coc4ccccc4c3=O)C=C(C(=O)N3CCN(Cc4ccccc4)CC3)O2)cc1)NO | inactive
O=C(/C=C/c1ccc(O)c(O)c1)O[C@@H]1C[C@](O)(C(=O)O)C[C@@H](OC(=O)/C=C/c2ccc(O)c(O)c2)[C@H]1OC(=O)/C=C/c1ccc(O)c(O)c1 | inactive
C[C@H]1CN([C@@H](C)CO)C(=O)c2cc(NC(=O)Cc3cn(C)c4ccccc34)ccc2O[C@@H]1CN(C)S(C)(=O)=O | inactive
C[C@@H]1CN([C@@H](C)CO)C(=O)Cc2cc(NS(=O)(=O)c3ccccc3)ccc2O[C@@H]1CN(C)Cc1ccc(-c2ccccc2)cc1 | active
C[C@@H]1CN([C@H](C)CO)C(=O)c2cccc(NC(=O)C3CCCCC3)c2O[C@H]1CN(C)C(=O)Nc1ccc(C(F)(F)F)cc1 | inactive
C[C@H]1CCCCO[C@H](CN(C)C(=O)Nc2ccc(F)cc2)[C@@H](C)CN([C@@H](C)CO)C(=O)c2cc(NC(=O)Nc3ccc4c(c3)OCO4)ccc2O1 | inactive
C[C@@H]1CN([C@H](C)CO)C(=O)c2cccc(NS(=O)(=O)c3ccccc3)c2O[C@@H]1CN(C)S(=O)(=O)c1cccs1 | inactive
C[C@@H]1CCCCO[C@H](CN(C)CC2CC2)[C@@H](C)CN([C@H](C)CO)C(=O)c2cc(NC(=O)Nc3ccc4c(c3)OCO4)ccc2O1 | inactive
C[C@H]1CN([C@@H](C)CO)C(=O)c2cccc(NS(=O)(=O)c3ccc(F)cc3)c2O[C@@H]1CN(C)Cc1ccncc1 | inactive
NC(=O)c1cc(Cl)ccn1 | inactive
CC(C)NC(=O)Nc1ccc2c(c1)C(=O)N([C@H](C)CO)C[C@@H](C)[C@@H](CN(C)Cc1ccc(C(F)(F)F)cc1)OCCCC[C@H](C)O2 | inactive
C[C@H](CO)N1C[C@H](C)[C@H](CN(C)Cc2ccc(C(=O)Nc3ccccc3N)cc2)Oc2c(NC(=O)c3nc4ccccc4s3)cccc2C1=O | inactive
CC(NCCc1ccc(O)cc1)C(O)c1ccc(O)cc1.Cl (stereo not given) | inactive
C[C@@H]1CCCCO[C@H](CN(C)S(=O)(=O)c2ccc(F)cc2)[C@@H](C)CN([C@H](C)CO)C(=O)c2cc(NC(=O)Cc3ccccc3)ccc2O1 | active
C[C@@H]1CN([C@H](C)CO)C(=O)Cc2cc(NC(=O)C3CCCCC3)ccc2O[C@@H]1CN(C)Cc1ccc(Cl)c(Cl)c1 | inactive
C[C@H](CO)N1C[C@H](C)[C@H](CN(C)C(=O)Nc2ccc(C(F)(F)F)cc2)OCCCC[C@H](C)Oc2ccc(NS(=O)(=O)c3ccccc3)cc2C1=O | inactive
O=C(C[C@@H]1C[C@@H]2c3cc(NS(=O)(=O)c4ccc(F)cc4)ccc3O[C@@H]2[C@H](CO)O1)NCc1ccccc1 | inactive
C[C@@H]1CCCCO[C@H](CN(C)S(=O)(=O)c2ccc(Cl)cc2)[C@H](C)CN([C@@H](C)CO)C(=O)c2cc(NC(=O)NC3CCCCC3)ccc2O1 | inactive
